# Test results taken from the supplement of paper PMC3842684.
# Tests used:
# [1] = test system: P. falciparum NF54-pfs16-GFP early (I-III) stage gametocytes; test: relative % inhibition of viable gametocyte number; higher = more gametocytocidal; conditions: stage: early (I-III) gametocyte, incubation 72 h
# Method in brief: (§1)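 Early-stage (I/IIa, day 2) or late-stage (day 8) NF54 pfs16-GFP gametocytes were isolated by magnet and plated in 384-well poly-D-lysine imaging plates at 10% parasitaemia and 0.1% haematocrit, with compound in duplicate at 5 or 0.5 µM. After 72 h at 37°C under 5% CO2 and 5% O2, MitoTracker Red was added overnight. Confocal imaging scored elongated GFP objects whose MitoTracker signal passed a cut-off as viable gametocytes. Relative inhibition was normalised against vehicle and positive-control wells on the same plate.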
# [2] = test system: P. falciparum NF54-pfs16-GFP late (IV-V) stage gametocytes; test: as above; conditions: stage: late (IV-V) gametocyte, incubation 72 h
# Method in brief: as §1
SMILES,relative % inhibition ([1]; 0.5 µM),relative % inhibition ([1]; 5 µM),relative % inhibition ([2]; 0.5 µM),relative % inhibition ([2]; 5 µM)
CC(C)(C)c1ccc(C(=O)Nc2c3c(nn2-c2cccc(Cl)c2)CSC3)cc1,-12.5%,10.5%,-5.32%,8.85%
CC(C)(C)c1ccc(C(=O)Nc2nc3ccccc3s2)cc1,0.793%,31%,6.03%,2.42%
CCc1ccc(CNCC(O)c2ccccc2)cc1 (stereo not drawn),9.08%,44.3%,3.65%,11.4%
COc1ccccc1C(=O)ON=C(N)Cc1cccc2ccccc12,13.9%,78%,5.05%,92.5%
COc1cc(-c2nc(-c3ccccc3)c(-c3ccccc3)[nH]2)cc(OC)c1O,15.2%,29.3%,-17%,2.98%
COc1ccc(C2=C(c3ccc(OC)cc3)C3(c4ccccc4)C(=O)C2(c2ccccc2)C2C(=O)N(c4ccc(C)cc4)C(=O)C23)cc1 (stereo not drawn),60.3%,84.7%,34.3%,28.5%
CN1CCN(c2ncnc3c2[nH]c2ccc(Cl)cc23)CC1,9.76%,20.1%,2.38%,7.14%
CC(=O)Nc1nnc(SCc2c(C)cc(C(C)(C)C)cc2C)s1,13.5%,19.8%,-4.86%,60.7%
CCOc1cc(Br)c(C(C)NC(=O)c2cccc(OC)c2)cc1OCC (stereo not drawn),9.37%,46.2%,11.2%,42.6%
CC1CC2=C(CC1CNCCCN(C)C)C(C)(C)CCC2 (stereo not drawn),33.8%,97.1%,20.7%,85.3%
FC(F)(F)c1cccc(Nc2nc(-c3ccccc3)nc3ncccc23)c1,5.1%,-19.6%,2.84%,-1.26%
O=C(NCC1Cc2cccc(-c3ccncc3)c2O1)c1csc2c1CCCC2 (stereo not drawn),-5.92%,6.48%,5.28%,-0.912%
